Assay results reported in PubChem BioAssay (Tox21).
Results filed as inconclusive are left out. Calls of active or inactive are those of the source. Unless noted, calls follow the shape of the dose curve; as a rule, active = well fitted curve in the direction sought with a large enough effect in the repeat runs; inconclusive = weak or mixed curves; inactive = no such curve, though single readings can be large; an effect the other way counts as inactive or inconclusive.

How the values were obtained:
[1] = target: Bile acid receptor (Homo sapiens) (UniProt Q96RI1); assay: qHTS assay to identify small molecule antagonists of the farnesoid-X-receptor (FXR) signaling pathway (AID 743217; active = well fitted inhibition curve with a large enough effect in the signal ratio in the repeat runs, not every such curve was filed as active; the % refers to the signal ratio; also: % is scaled to controls: 0 for no effect and ±100 for the full control effect)
Chain of Bile acid receptor (Homo sapiens) (Q96RI1 whole entry, looked up): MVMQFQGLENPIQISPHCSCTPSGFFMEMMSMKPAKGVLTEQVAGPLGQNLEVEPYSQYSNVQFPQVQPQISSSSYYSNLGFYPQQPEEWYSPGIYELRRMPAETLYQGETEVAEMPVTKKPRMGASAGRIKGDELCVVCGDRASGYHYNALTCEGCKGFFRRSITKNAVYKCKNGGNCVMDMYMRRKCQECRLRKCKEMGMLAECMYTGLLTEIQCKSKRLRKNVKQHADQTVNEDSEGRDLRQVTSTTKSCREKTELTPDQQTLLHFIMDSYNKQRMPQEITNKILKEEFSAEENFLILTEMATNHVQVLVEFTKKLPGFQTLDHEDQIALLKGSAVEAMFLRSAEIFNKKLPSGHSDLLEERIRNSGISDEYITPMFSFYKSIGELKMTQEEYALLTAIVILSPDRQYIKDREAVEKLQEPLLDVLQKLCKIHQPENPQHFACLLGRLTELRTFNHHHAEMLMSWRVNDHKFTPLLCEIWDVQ
Outline: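 FXR-UAS-bla HEK 293T cells pre-incubated 5 h at 37 °C, then exposed to compounds with chenodeoxycholic acid (50 uM final) for 16 h at 37 °C. Beta-lactamase reporter read by LiveBLAzer B/G FRET substrate fluorescence after 2 h at room temperature.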

[2] = qHTS assay to identify small molecule agonists of the farnesoid-X-receptor (FXR) signaling pathway - cell viability counter screen (AID 743218); also: nearly all actives have a fitted effect of over 45% in size; also: potency is read from the fitted curve at half-maximal effect
Outline: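 FXR-UAS-bla HEK 293T cells, plated 5 h at 37 C, were exposed to compounds for 16 h at 37 C. CellTiter-Glo was then added to the same wells as the bla readout; luminescence read after 30 min at room temperature.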

[3] = qHTS assay to identify small molecule antagonists of the farnesoid-X-receptor (FXR) signaling pathway - cell viability counter screen (AID 743221; active = well fitted cell-killing curve with a large enough effect in the repeat runs, not every such curve was filed as active; also: nearly all actives have a fitted effect of over 50% in size; also: potency is read from the fitted curve at half-maximal effect)
Outline: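 Here viability was scored by luminescence after CellTiter-Glo addition to wells already read for beta-lactamase. Prior treatment: compound plus CDCA (50 uM final), 16 h, 37 C, HEK 293T FXR-bla cells.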

[4] = target: Vitamin D3 receptor (Homo sapiens) (UniProt P11473); assay: qHTS assay to identify small molecule agonists of the vitamin D receptor (VDR) signaling pathway (AID 743222; calls by dose curve; also: % is scaled to controls: 0 for no effect and ±100 for the full control effect)
Chain of Vitamin D3 receptor (Homo sapiens) (P11473 whole entry, looked up): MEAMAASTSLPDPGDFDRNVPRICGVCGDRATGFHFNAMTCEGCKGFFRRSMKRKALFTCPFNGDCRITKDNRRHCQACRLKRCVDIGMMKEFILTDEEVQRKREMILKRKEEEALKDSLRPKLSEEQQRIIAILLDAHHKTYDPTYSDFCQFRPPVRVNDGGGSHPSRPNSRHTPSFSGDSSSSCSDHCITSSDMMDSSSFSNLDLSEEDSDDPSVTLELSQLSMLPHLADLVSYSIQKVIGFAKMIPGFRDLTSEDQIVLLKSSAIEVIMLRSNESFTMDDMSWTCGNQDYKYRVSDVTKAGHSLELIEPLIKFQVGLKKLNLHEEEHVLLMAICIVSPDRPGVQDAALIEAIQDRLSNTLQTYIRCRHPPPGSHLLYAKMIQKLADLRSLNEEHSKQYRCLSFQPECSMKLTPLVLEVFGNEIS
Outline: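 VDR-bla cells were plated 4 h at 37C/5% CO2, then exposed to compounds in DMSO for 16 h. After LiveBLAzer B/G FRET substrate addition and 2 h at room temperature, beta-lactamase reporter fluorescence was read.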

[5] = target: Vitamin D3 receptor (Homo sapiens) (UniProt P11473); assay: qHTS assay to identify small molecule antagonists of the vitamin D receptor (VDR) signaling pathway (AID 743223; active = well fitted inhibition curve with a large enough effect in the signal ratio in the repeat runs, not every such curve was filed as active; the % refers to the signal ratio; also: % is scaled to controls: 0 for no effect and ±100 for the full control effect)
Outline: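 Inhibition of agonist-driven VDR signalling is scored in VDR-bla cells: 3 nM final 1alpha,25-dihydroxyvitamin D3 plus compound, 16 h at 37C, then beta-lactamase detection by FRET substrate fluorescence after 2 h.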

[6] = qHTS assay to identify small molecule agonists of the vitamin D receptor (VDR) signaling pathway - cell viability counter screen (AID 743224); also: nearly all actives have a fitted effect of over 50% in size; also: potency is read from the fitted curve at half-maximal effect
Outline: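 VDR-bla cells were preincubated 4 h at 37C/5% CO2, then exposed to compounds for 16 h. After the 2 h room-temperature bla FRET read, CellTiter-Glo was added to the same wells and luminescence read after 30 min.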

[7] = qHTS assay to identify small molecule antagonists of the vitamin D receptor (VDR) signaling pathway - cell viability counter screen (AID 743225); also: nearly all actives have a fitted effect of over 50% in size; also: potency is read from the fitted curve at half-maximal effect
Outline: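 Compounds were pinned onto VDR-bla HEK 293T cells together with 1-alpha,25-dihydroxyvitamin D3 at 3 nM final. After 16 h at 37C and 5% CO2 plus the reporter readout, cell viability was measured by CellTiter-Glo luminescence (30 min, room temperature).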

[8] = qHTS assay to identify small molecule agonists of the NFkB signaling pathway - cell viability counter screen (AID 1159515; calls by dose curve; also: nearly all actives have a fitted effect of over 55% in size; also: potency is read from the fitted curve at half-maximal effect)
Outline: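 NFkB-bla ME-180 cells, 2,000/well, were plated overnight at 37 C, 5% CO2, then exposed to compounds in DMSO for 5 hr. After the bla FRET read, CellTiter-Glo was added to the same wells; luminescence was read after 30 min at room temperature.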

[9] = qHTS assay to identify small molecule antagonists of the retinoid-related orphan receptor gamma (ROR-gamma) signaling pathway - cell viability counter screen (AID 1159520); also: % is scaled to controls: 0 for no effect and ±100 for the full control effect; nearly all actives have a fitted effect of over 50% in size
Outline: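 Cytotoxicity was read from cellular ATP (CellTiter-Glo luminescence) after 16 hr at 37 C with 1 uM doxycycline induction. The inducer was added 2 hr after compound transfer to Tet-on ROR gamma CHO cells.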

[10] = target: Nuclear receptor ROR-gamma (Homo sapiens) (UniProt P51449); assay: qHTS assay to identify small molecule antagonists of the retinoid-related orphan receptor gamma (ROR-gamma) signaling pathway (AID 1159521; also: nearly all actives have a fitted effect of over 50% in size; also: potency is read from the fitted curve at half-maximal effect)
Outline: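 Test compounds were applied to Tet-on RORγ CHO cells 2 h ahead of doxycycline hyclate (1 uM final). Luciferase reporter activity was quantified by luminescence after 16 h at 37 C and 5% CO2.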

[11] = qHTS assay to identify small molecule agonists of the AP-1 signaling pathway - cell viability counter screen (AID 1159525; calls by dose curve; also: nearly all actives have a fitted effect of over 55% in size)
Outline: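 Luminescent ATP readout (Cell Titer Glo, 30 min RT), normalised to DMSO and tetra n-octyl ammonium bromide controls. Cells were ME-180 AP-1-bla in 0.5% dialyzed FBS Opti-MEM, with a 5 h, 37 °C compound exposure.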

[12] = qHTS assay to identify small molecule antagonists of the peroxisome proliferator-activated receptor delta (PPARd) signaling pathway - cell viability counter screen (AID 743213); also: nearly all actives have a fitted effect of over 50% in size; also: potency is read from the fitted curve at half-maximal effect
Outline: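 PPARd-bla HEK293H cells were treated with compounds plus agonist L165041 (300 nM final) for 17 h at 37 C. Viability was then read in the same wells by CellTiter-Glo luminescence after 30 min at room temperature.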

[13] = target: Peroxisome proliferator-activated receptor delta (Homo sapiens) (UniProt Q03181); assay: qHTS assay to identify small molecule antagonists of the peroxisome proliferator-activated receptor delta (PPARd) signaling pathway (AID 743215; active = well fitted inhibition curve with a large enough effect in the signal ratio in the repeat runs, not every such curve was filed as active; the % refers to the signal ratio;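 also: cells stimulated with agonist L165041 at 300 nM final during compound exposure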; also: potency is read from the fitted curve at half-maximal effect)
Chain of Peroxisome proliferator-activated receptor delta (Homo sapiens) (Q03181 whole entry, looked up): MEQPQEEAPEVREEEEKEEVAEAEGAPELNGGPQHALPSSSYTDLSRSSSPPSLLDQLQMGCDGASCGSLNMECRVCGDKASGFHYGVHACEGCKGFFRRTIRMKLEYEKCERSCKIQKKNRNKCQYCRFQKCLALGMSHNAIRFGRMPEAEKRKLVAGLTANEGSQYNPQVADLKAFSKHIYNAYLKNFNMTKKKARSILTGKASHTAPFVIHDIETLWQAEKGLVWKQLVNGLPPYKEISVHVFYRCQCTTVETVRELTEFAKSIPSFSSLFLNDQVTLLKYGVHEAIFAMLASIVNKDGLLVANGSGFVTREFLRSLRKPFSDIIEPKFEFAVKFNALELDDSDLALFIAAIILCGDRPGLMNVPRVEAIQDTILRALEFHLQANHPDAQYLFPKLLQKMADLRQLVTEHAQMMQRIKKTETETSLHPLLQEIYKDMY
Outline: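 PPARd UAS-bla HEK293H cells were pre-incubated 5 h at 37 C, then given test compounds in DMSO plus agonist L165041 (300 nM final). After 17 h at 37 C, beta-lactamase FRET substrate was added; fluorescence read after 2 h at room temperature.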

[14] = target: Bile acid receptor (Homo sapiens) (UniProt Q96RI1); assay: qHTS assay to identify small molecule agonists of the farnesoid-X-receptor (FXR) signaling pathway (AID 743220; active = well fitted activation curve with a large enough effect in the signal ratio in the repeat runs, not every such curve was filed as active; the % refers to the signal ratio; also: % is scaled to controls: 0 for no effect and ±100 for the full control effect)
Outline: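 Beta-lactamase reporter under UAS control in GeneBLAzer FXR HEK 293T cells (5000/well) measured with LiveBLAzer FRET substrate after 2 h at room temperature. Compound exposure lasted 16 h at 37C.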

[15] = qHTS assay to identify small molecule agonists of the endoplasmic reticulum stress response signaling pathway - cell viability counter screen (AID 1159517; calls by dose curve)
Outline: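 Cells, HeLa ESRE-bla; density, 1,500/well; dosing, 5 hr at 37 C, 5% CO2; readout, CellTiter-Glo luminescence after 30 min RT.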

[16] = qHTS assay to identify small molecule agonists of the peroxisome proliferator-activated receptor delta (PPARd) signaling pathway - cell viability counter screen (AID 743211); also: nearly all actives have a fitted effect of over 55% in size; also: potency is read from the fitted curve at half-maximal effect
Outline: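 In the same wells used for beta-lactamase reporter measurement, cytotoxicity is scored by CellTiter-Glo. HEK293H PPARd-bla cells receive compound for 17 h at 37C following a 5 h settling period.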

[17] = target: Retinoic acid receptor RXR-alpha (Homo sapiens) (UniProt P19793); assay: qHTS assay to identify small molecule agonists of the RXR signaling pathway (AID 1159527; calls by dose curve; also: % is scaled to controls: 0 for no effect and ±100 for the full control effect; nearly all actives have a fitted effect of over 35% in size)
Chain of Retinoic acid receptor RXR-alpha (Homo sapiens) (P19793 whole entry, looked up): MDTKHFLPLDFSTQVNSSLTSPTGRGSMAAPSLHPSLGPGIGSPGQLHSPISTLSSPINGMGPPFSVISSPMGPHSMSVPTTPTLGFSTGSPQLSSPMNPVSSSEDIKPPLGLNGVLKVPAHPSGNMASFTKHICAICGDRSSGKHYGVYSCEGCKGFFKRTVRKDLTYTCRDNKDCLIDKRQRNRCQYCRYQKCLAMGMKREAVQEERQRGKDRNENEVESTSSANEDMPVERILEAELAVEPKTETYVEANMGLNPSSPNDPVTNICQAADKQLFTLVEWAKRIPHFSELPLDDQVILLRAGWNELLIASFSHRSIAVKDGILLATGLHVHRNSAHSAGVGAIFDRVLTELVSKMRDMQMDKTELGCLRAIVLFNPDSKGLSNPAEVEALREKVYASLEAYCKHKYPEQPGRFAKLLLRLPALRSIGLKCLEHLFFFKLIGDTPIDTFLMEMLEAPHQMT
Outline: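 Using 9-cis retinoic acid as the reference agonist, chemicals were tested in HEK 293T cells […] for 16 hr; substrate loading lasted 2 hr at room temperature.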

[18] = qHTS assay to identify small molecule agonists of the AP-1 signaling pathway (AID 1159526; calls by dose curve; also: % is scaled to controls: 0 for no effect and ±100 for the full control effect)
[19] = target: Peroxisome proliferator-activated receptor delta (Homo sapiens) (UniProt Q03181); assay: qHTS assay to identify small molecule agonists of the peroxisome proliferator-activated receptor delta (PPARd) signaling pathway (AID 743212; calls by dose curve; also: % is scaled to controls: 0 for no effect and ±100 for the full control effect)
Outline: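 HEK293H UAS-bla reporter cells, human PPARd system; compounds delivered in DMSO after 5 h plating, then at 37 C. Beta-lactamase FRET read, 2 h RT substrate step.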

[20] = qHTS assay to identify small molecule agonists of the endoplasmic reticulum stress response signaling pathway (AID 1159516; active = well fitted activation curve with a large enough effect in the signal ratio in the repeat runs, not every such curve was filed as active; the % refers to the signal ratio; also: % is scaled to controls: 0 for no effect and ±100 for the full control effect)
Outline: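 CellSensor ESRE-bla HeLa cells, carrying a beta-lactamase reporter driven by the ER stress response element, were plated overnight and exposed to compounds for 5 hr at 37 C. Reporter activity was read as FRET substrate fluorescence after 2 hr at room temperature.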

CC(C)(C)C1CCC(=O)CC1
inactive: Potency [1] | Potency [2] | Potency [3] | Potency [4] | Potency [5] | Potency [7] | Potency [9] | Potency [10] | Potency [11]
active: Potency [6] 49 µM | Potency [8] 54.9 µM

COC1=C(OC)C(=O)C(CCCCCCCCCCO)=C(C)C1=O
active: Potency [13] 26.6 µM | Potency [7] 23.9 µM | Potency [10] 18.8 µM
inactive: Potency [12] | Potency [2] | Potency [14] | Potency [3] | Potency [4] | Potency [8] | Potency [15]

S=C([S-])NCCNC(=S)[S-].S=C([S-])NCCNC(=S)[S-].[Mn+2].[Zn+2]
inactive: Potency [16] | Potency [12] | Potency [3] | Potency [4] | Potency [8] | Potency [15] | Potency [11]

O=C(Nc1ccc2c(O)c(N=Nc3ccc(N=Nc4ccc(S(=O)(=O)O)cc4)cc3)c(S(=O)(=O)O)cc2c1)c1ccccc1
inactive: Potency [16] | Potency [12] | Potency [2] | Potency [3] | Potency [4] | Potency [5] | Potency [6] | Potency [7] | Potency [8] | Potency [11] | Potency [17]

O=c1[nH]c(=O)n([C@H]2C[C@H](O)[C@@H](CO)O2)cc1F
inactive: Potency [13] | Potency [4] | Potency [5] | Potency [6] | Potency [7] | Potency [8] | Potency [9] | Potency [11] | Potency [18] | Potency [17]
active: Potency [2] 13.3 µM | Potency [3] 11.9 µM

COc1cc2nc(N3CCN(C(=O)c4ccco4)CC3)nc(N)c2cc1OC
inactive: Potency [16] | Potency [19] | Potency [13] | Potency [1] | Potency [2] | Potency [3] | Potency [20] | Potency [15] | viability change, negative = cytotoxic [11] -7.1% [at 15.8 µM] | activation [18] 3.7% [at 15.8 µM] | activation [17] -11.7% [at 15.8 µM]

CC(CCc1ccccc1)NCC(O)c1ccc(O)c(C(N)=O)c1 (configuration not stated)
inactive: Potency [16] | Potency [13] | Potency [2] | Potency [14] | Potency [3] | Potency [9] | Potency [10] | Potency [11] | Potency [17]

CC(C)(c1cc(Br)c(OCC(Br)CBr)c(Br)c1)c1cc(Br)c(OCC(Br)CBr)c(Br)c1 (configuration not stated)
inactive: Potency [16] | Potency [12] | Potency [13] | Potency [2] | Potency [3] | Potency [4] | Potency [5] | Potency [6] | Potency [7] | Potency [15] | Potency [9] | Potency [10] | Potency [11] | Potency [18] | Potency [17]

O=C(O)CN(CCN(CC(=O)O)CC(=O)O)CC(=O)O
inactive: activity change, negative = cytotoxicity [16] 0.566% [at 2.7 µM] | viability change, negative = cytotoxic [12] 5.49% [at 2.83 µM] | viability change, negative = cytotoxic [2] -17.2% [at 2.7 µM] | activity change, negative = cytotoxicity [3] -12.7% [at 2.69 µM] | activity change, negative = cytotoxicity [6] -2.08% [at 2.7 µM] | viability change, negative = cytotoxic [7] 4.84% [at 3.11 µM] | activation [20] -1.14% [at 3.11 µM] | activity, negative = cytotoxicity [9] -1.43% [at 3.27 µM] | viability change, negative = cytotoxic [11] -2.04% [at 2.72 µM] | activation [17] -6.85% [at 2.71 µM]

Cc1ccc(C)cc1
inactive: Potency [16] | Potency [19] | Potency [1] | Potency [2] | Potency [14] | Potency [6] | Potency [7] | Potency [20] | Potency [9] | Potency [10] | Potency [11] | Potency [18] | Potency [17]

O=c1oc2cc(O)ccc2c2oc3cc(O)ccc3c12
inactive: Potency [16] | Potency [12] | Potency [2] | Potency [3] | Potency [6] | Potency [7] | Potency [15] | Potency [9] | Potency [10] | Potency [11] | Potency [18]

OC1CCCc2ccccc21 (configuration not stated)
inactive: Potency [16] | Potency [12] | Potency [2] | Potency [3] | Potency [4] | Potency [5] | Potency [6] | Potency [7] | Potency [20] | Potency [9] | Potency [11] | Potency [18] | Potency [17]

CC(=O)CC(=O)Nc1ccc(S(=O)(=O)O)cc1
inactive: Potency [16] | Potency [12] | Potency [13] | Potency [2] | Potency [3] | Potency [4] | Potency [6] | Potency [7] | Potency [20] | Potency [9] | Potency [11] | Potency [18] | Potency [17]

CCCCNS(=O)(=O)c1ccc(C)cc1
inactive: Potency [16] | Potency [12] | Potency [13] | Potency [2] | Potency [6] | Potency [20] | Potency [9] | Potency [10] | Potency [11] | Potency [18] | Potency [17]

OCCN1CCN(CCCN2c3ccccc3Sc3ccc(C(F)(F)F)cc32)CC1
inactive: Potency [19] | Potency [1] | Potency [14] | Potency [20] | Potency [9] | Potency [11]
active: Potency [16] 26.6 µM | Potency [12] 11.9 µM | Potency [2] 29.8 µM | Potency [7] 23.9 µM

CCCCCCCCCCCC(=O)OCC(C)OC(=O)CCCCC(=O)O (configuration not stated)
inactive: Potency [16] | Potency [12] | Potency [13] | Potency [2] | Potency [3] | Potency [6] | Potency [7] | Potency [15] | Potency [9] | Potency [10] | Potency [11] | Potency [18] | Potency [17]

CC1(C)[C@@H](O)CC[C@]2(C)[C@H]3C(=O)C=C4[C@@H]5C[C@@](C)(C(=O)O)CC[C@]5(C)CC[C@@]4(C)[C@]3(C)CC[C@@H]12
inactive: Potency [7] | Potency [10] | Potency [17]
active: Potency [16] 38.5 µM

Nc1ccc(NCCO)c([N+](=O)[O-])c1
inactive: Potency [16] | Potency [12] | Potency [13] | Potency [2] | Potency [3] | Potency [6] | Potency [7] | Potency [20] | Potency [15] | Potency [11] | Potency [18] | Potency [17]

C=C(C)C(=O)OCCCCCCCCCC
inactive: Potency [1] | Potency [3] | Potency [5] | Potency [7] | Potency [20] | Potency [9] | Potency [10] | Potency [11]
active: Potency [12] 39.2 µM | Potency [6] 44 µM

CN(C)[C@@H](CCOc1cccc2ccccc12)c1ccccc1
active: Potency [16] 23.7 µM
inactive: Potency [13] | Potency [1] | Potency [14] | Potency [3] | Potency [20] | Potency [15]

CCc1oc2ccccc2c1C(=O)c1cc(I)c(O)c(I)c1
inactive: Potency [3] | Potency [20] | Potency [9] | Potency [11]
